Assay results published in the supplement of paper PMC4166925.
± gives the standard deviation of the averaged measurements. In all, about 33,000 sequences were measured (“E-score (dimensionless, -0.5 to 0.5)”: median about -0.046, highest 2% from about 0.36 on). This is one part of a sample in which the highest values are shown more often than they occur.

System: T1, SpTbr T-box DNA-binding domain (GST fusion)
T1 sequence: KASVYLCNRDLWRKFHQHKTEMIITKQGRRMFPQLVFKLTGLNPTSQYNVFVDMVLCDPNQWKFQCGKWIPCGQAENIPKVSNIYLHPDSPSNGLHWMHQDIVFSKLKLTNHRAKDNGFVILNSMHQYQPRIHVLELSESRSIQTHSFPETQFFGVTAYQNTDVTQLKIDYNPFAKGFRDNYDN
Test: PBM E-score of 8-mer (E-score (dimensionless, -0.5 to 0.5)); Tbr is Tbrain of the sea star Patiria miniata (Pm) or the sea urchin Strongylocentrotus purpuratus (Sp); higher = stronger binding preference
Settings: the construct has about 5 more residues each side
Description: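 Universal protein-binding microarray (Agilent AMADID 016060, 60-bp probes with a 35-bp variable region) incubated with 200 nM GST-fused Strongylocentrotus purpuratus Tbr T-box DNA-binding domain (residues 362-554) in PBS pH 7.5. Scored for every ungapped 8-mer (given with its reverse complement) as E-score (range -0.5 to 0.5; >0.45 counts as bound) and Z-score of median probe intensity. Two replicate arrays (datasets 1 and 2).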
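Also: protein at 200 nM in PBS on universal double-stranded arrays.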

Compared with AATGTGTC, AATGTGTA is lower in “PBM E-score of 8-mer” value: 0.413 ± 0.012 for the first, 0.207 ± 0.05 for the second.

AGACGACT and GCTGGGCC are within error of each other in “PBM E-score of 8-mer” value: -0.202 ± 0.093 for the first, -0.144 ± 0.0084 for the second.

Compared with CTGTGACC, GTGTGACA is higher in “PBM E-score of 8-mer” value: 0.142 ± 0.026 for the first, 0.457 ± 0.0047 for the second.

Going from ATGTGACC to CTGTGACA, the “PBM E-score of 8-mer” value rises from 0.169 ± 0.046 to 0.31 ± 0.011.

Going from ATGTGACA to ATGTGACG, the “PBM E-score of 8-mer” value falls from 0.409 ± 0.0051 to 0.285 ± 0.026.

Going from CAGATAGA to CAGCAGAG, the “PBM E-score of 8-mer” value rises from -0.131 ± 0.025 to -0.0309 ± 0.05.

Compared with CACTCTCA, CATGCGCG is lower in “PBM E-score of 8-mer” value: 0.317 ± 0.00081 for the first, 0.221 ± 0.023 for the second.

Compared with CTACTGTC, CAGGACTA is lower in “PBM E-score of 8-mer” value: 0.1 ± 0.024 for the first, -0.191 ± 0.029 for the second.

AGACTTAT and GAGCCTGC are within error of each other in “PBM E-score of 8-mer” value: 0.00662 ± 0.019 for the first, -0.0257 ± 0.039 for the second.

Going from AATAACAC to CATAACAC, the “PBM E-score of 8-mer” value rises from 0.294 ± 0.062 to 0.405 ± 0.028.

Going from GATAACGC to CATAACAA, the “PBM E-score of 8-mer” value falls from 0.288 ± 0.011 to 0.00154 ± 0.064.

Compared with GATAACAA, GATAACAC is higher in “PBM E-score of 8-mer” value: 0.27 ± 0.027 for the first, 0.414 ± 0.022 for the second.

Compared with CAGCATGA, AAGTTGGT is higher in “PBM E-score of 8-mer” value: -0.154 ± 0.015 for the first, -0.0114 ± 0.097 for the second.

Going from GGAGTCAA to CTAGCACA, the “PBM E-score of 8-mer” value rises from -0.0304 ± 0.04 to 0.271 ± 0.018.

Compared with ATAGCACA, ATAGCACG is higher in “PBM E-score of 8-mer” value: 0.156 ± 0.06 for the first, 0.34 ± 0.0094 for the second.

Going from ATAGCACC to CAAGCACC, the “PBM E-score of 8-mer” value falls from 0.387 ± 0.011 to 0.0313 ± 0.011.

Going from CTAGCACC to CCAGTTGA, the “PBM E-score of 8-mer” value falls from 0.415 ± 0.014 to 0.0132 ± 0.086.

Going from CAGGGGTC to AGAATCGC, the “PBM E-score of 8-mer” value rises from -0.231 ± 0.086 to 0.165 ± 0.045.

First: ACTGATGG
Second: ACAGAGGG
The “PBM E-score of 8-mer” value of the first is higher: -0.00902 ± 0.051 for the first, -0.118 ± 0.029 for the second.

GCAATGCC and GCATCTAA are within error of each other in “PBM E-score of 8-mer” value: -0.174 ± 0.032 for the first, -0.0797 ± 0.077 for the second.

Going from GAATTGAA to GTCGCCCA, the “PBM E-score of 8-mer” value rises from -0.177 ± 0.099 to 0.198 ± 0.0069.

ACACATAA and ACACATTA are within error of each other in “PBM E-score of 8-mer” value: 0.269 ± 0.016 for the first, 0.291 ± 0.031 for the second.

Compared with ACACATTG, ACACATAG is lower in “PBM E-score of 8-mer” value: 0.368 ± 0.01 for the first, 0.306 ± 0.018 for the second.

First: CCACATTC
Second: ACACATTC
The “PBM E-score of 8-mer” value of the first is lower: 0.14 ± 0.06 for the first, 0.38 ± 0.022 for the second.

First: AAACATTG
Second: ACACATAT
The “PBM E-score of 8-mer” value of the first is lower: 0.0255 ± 0.053 for the first, 0.407 ± 0.0072 for the second.

AAACATTC and GTCAAGCA are within error of each other in “PBM E-score of 8-mer” value: -0.0068 ± 0.0056 for the first, 0.0528 ± 0.058 for the second.

First: ACTCTTTA
Second: CGCTACCA
The “PBM E-score of 8-mer” value of the first is lower: 0.0329 ± 0.022 for the first, 0.271 ± 0.0082 for the second.

Compared with ATTAGGAG, GAGCCAGC is higher in “PBM E-score of 8-mer” value: -0.247 ± 0.041 for the first, 0.0706 ± 0.066 for the second.

Going from ACTACTCC to ACTCCGGA, the “PBM E-score of 8-mer” value rises from -0.139 ± 0.024 to -0.0213 ± 0.013.

First: AGTGCTAA
Second: GGTGCTAA
The “PBM E-score of 8-mer” value of the first is lower: 0.412 ± 0.015 for the first, 0.4658 ± 0.00059 for the second.

AGTGCTAC and AGTGCGGA are within error of each other in “PBM E-score of 8-mer” value: 0.245 ± 0.027 for the first, 0.257 ± 0.023 for the second.

Going from GGTGCTAC to CGTGCTAA, the “PBM E-score of 8-mer” value falls from 0.42 ± 0.007 to 0.349 ± 0.0041.

AGTGCTAG and AGTGCTAT are within error of each other in “PBM E-score of 8-mer” value: 0.265 ± 0.049 for the first, 0.243 ± 0.079 for the second.

First: GGTGCGGA
Second: TGTGCTAA
The “PBM E-score of 8-mer” value of the first is higher: 0.404 ± 0.023 for the first, 0.26 ± 0.011 for the second.

CGTGCGGA and CGTGCTAC are within error of each other in “PBM E-score of 8-mer” value: 0.147 ± 0.028 for the first, 0.128 ± 0.0037 for the second.

Compared with AGTTACTG, AGTAGCCC is lower in “PBM E-score of 8-mer” value: -0.0684 ± 0.048 for the first, -0.239 ± 0.026 for the second.

Going from CCCGCTTC to GAGTTTGA, the “PBM E-score of 8-mer” value falls from 0.139 ± 0.082 to 0.00341 ± 0.029.

First: AGGTCAAT
Second: CTTTTCGA
The “PBM E-score of 8-mer” value of the first is lower: -0.202 ± 0.093 for the first, -0.087 ± 0.018 for the second.

Compared with TGTGCAAA, GGTGCAAC is lower in “PBM E-score of 8-mer” value: 0.225 ± 0.033 for the first, 0.176 ± 0.012 for the second.

Going from GGTGCAAA to ACGTAGGG, the “PBM E-score of 8-mer” value falls from 0.3907 ± 0.0034 to -0.127 ± 0.051.

First: CTTGGAAC
Second: CGTCAAAG
The “PBM E-score of 8-mer” value of the first is lower: -0.26 ± 0.046 for the first, 0.228 ± 0.028 for the second.

Going from AGAAGGTA to AGAAGGTG, the “PBM E-score of 8-mer” value rises from -0.167 ± 0.031 to 0.386 ± 0.015.

First: ACAAGGTG
Second: ACAAGGTA
The “PBM E-score of 8-mer” value of the first is higher: 0.425 ± 0.0045 for the first, 0.0584 ± 0.021 for the second.

In the case of AGAAGGTC, the “PBM E-score of 8-mer” value is reported as -0.2756 ± 0.0017.
